Laboratory results reported in PubChem BioAssay AID602342 (Broad Institute, 2012).
The whole screen tested about 340,000 compounds, of which about 1,000 (0.29%) were called active.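 The calls were made as follows: active = mean replicate activation score at least 90 and every replicate individually at or above 90; inconclusive = only one of the two criteria met; inactive = neither criterion met.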 This excerpt belongs to a sample that is enriched for actives.

Experiment: miR-122 Renilla sensor signal increase in Huh7, primary screen, miR-122 inhibitor project, cell-based, single point, plate reader (AID 602342);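 also: higher luciferase means less miR-122 activity so hits act as miR-122 inhibitors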
Conditions: Huh7 miR-122 Renilla luciferase sensor, 48 h, hits give high values, neutral wells = 0, positive control = 100; at 16.7 µM unless noted

Activation (reporter increase), inactive:
CN1C(=O)c2cc(NC(=O)c3cscn3)ccc2OC[C@@H]2O[C@H](CC(=O)N3CCCCC3)CC[C@H]21 4.63%
Cc1noc(C)c1NC(=O)N(C)C[C@H]1OCc2cn(nn2)CCCC(=O)N([C@@H](C)CO)C[C@H]1C 0.754%
C[C@H](CO)N1C[C@H](C)[C@@H](CN(C)Cc2ccccc2)Oc2c(NC(=O)C3CCOCC3)cccc2C1=O 14.3%
COc1ccccc1C(=O)Nc1ccccc1C(=O)Nc1ccccc1 1.44% [at 12.5 µM]
O=C(/C=C/c1ccc2c(c1)OCCO2)c1ccc(O)cc1 7.01% [at 12.5 µM]
CN1CCN(C(=O)C[C@H]2C[C@@H]3c4cc(NS(=O)(=O)c5ccc(F)cc5)ccc4O[C@@H]3[C@@H](CO)O2)CC1 -5.91%
Cn1cnc(S(=O)(=O)N2C[C@@H](O)COC[C@H]3O[C@@H](CC(=O)NCc4ccc(F)cc4)CC[C@@H]32)c1 2.69%
COc1ccc(CN(C)C[C@H]2Oc3c(NS(=O)(=O)c4ccccc4)cccc3C(=O)N([C@@H](C)CO)C[C@H]2C)cc1 4.79%
NC(=O)c1cc(S(=O)(=O)NCCCc2ccco2)cs1 2.02% [at 12.5 µM]
Cn1cnc([N+](=O)[O-])c1Nc1ccccc1O 2.42% [at 12.5 µM]
C[C@@H]1CN([C@H](C)CO)C(=O)c2cccc(NC(=O)c3cnccn3)c2O[C@@H]1CN(C)Cc1ccncc1 -3.39%
COc1ccc(NC(=O)N(C)C[C@H]2Oc3ccc(NS(=O)(=O)c4ccc(C)cc4)cc3C(=O)N([C@@H](C)CO)C[C@H]2C)cc1 3.8%
O=C(C[C@@H]1C[C@@H]2c3cc(NC(=O)Nc4ccccc4F)ccc3O[C@@H]2[C@H](CO)O1)NCCc1ccccc1 -2.6%
CC(=O)NS(=O)(=O)c1ccc(NC(=S)NC(=O)C(C)(C)C)cc1 -3.58% [at 12.5 µM]
COc1ccc(N2CC(NS(=O)(=O)c3ccc4ccccc4c3)CC2=O)cc1 (stereo not given) -5.35% [at 12.5 µM]
C[C@@H]1CN([C@@H](C)CO)C(=O)c2cc(C#CC(C)(C)O)cnc2O[C@H]1CN(C)Cc1cccc(F)c1 0.476%
COc1ccc(NS(=O)(=O)c2ccc(NC(=O)c3ccc(N(C)S(C)(=O)=O)cc3)cc2)cc1 3.93% [at 12.5 µM]
CCOc1ccc(C)cc1S(=O)(=O)NC1CCCCCC1 67.9% [at 12.5 µM]
Cc1noc(C)c1NC(=O)Nc1ccc2c(c1)CC(=O)N([C@@H](C)CO)C[C@@H](C)[C@H](CN(C)Cc1ccc(Oc3ccccc3)cc1)O2 -3.38%
Cc1cc(-c2ccc(C)c(S(=O)(=O)NCCCN(Cc3ccccc3)C(C)C)c2)on1 46.4% [at 12.5 µM]
COc1ccc(OC)c(/C=N/NC(=O)c2ccc[n+](CC(=O)c3ccccc3)c2)c1 -4.06% [at 12.5 µM]
CC1=C(C)CC(C(=O)NNC(=O)c2csc3c2CCC(C(C)(C)C)C3)C(C(=O)O)C1 (stereo not given) -0.996% [at 12.5 µM]
CCOc1ccc(S(=O)(=O)Nc2ccncc2)c(C)c1C 20.9% [at 12.5 µM]
O=C(C1CCC1)N1C[C@H]2[C@@H](c3ccccc31)[C@@H](CO)N2C(=O)c1ccccc1F -20%
CCC(=O)Nc1ccc2c(c1)C(=O)N(C)[C@@H]1CC[C@@H](CC(=O)NCCc3ccccc3)O[C@H]1CO2 -4.08%
COc1cccc(-n2cc3c(c2-c2ccccc2)c(=O)n(C)c(=O)n3C)c1 13% [at 12.5 µM]
Cn1c(=O)n(C)c2cc(S(=O)(=O)Nc3ccc(F)cc3)ccc21 44% [at 12.5 µM]
C[C@@H]1CCCCO[C@H](CN(C)C(=O)NC2CCCCC2)[C@@H](C)CN([C@H](C)CO)C(=O)c2cc(NC(=O)CCC(F)(F)F)ccc2O1 4.05%
C[C@@H]1CN([C@@H](C)CO)C(=O)c2cc(-c3cncnc3)cnc2O[C@H]1CN(C)C(=O)c1cccc(F)c1 -0.099%
Cc1ccc(S(=O)(=O)Nc2ccc3c(c2)C(=O)N([C@H](C)CO)C[C@H](C)[C@H](CN(C)S(=O)(=O)c2ccc(F)cc2)O3)cc1 -7.86%
COc1ccc(S(=O)(=O)Nc2ccc3c(c2)C(=O)N([C@@H](C)CO)C[C@H](C)[C@@H](CN(C)C(=O)NC(C)C)OCCCC[C@H](C)O3)cc1 15.2%
COc1cc(OC)c(C(=O)Nc2ccccc2-c2ccccc2)cc1OC 9.15% [at 12.5 µM]
Cc1sc2ncnc(SCC(=O)Nc3ccc(CN4CCCC4)cc3)c2c1C 2.95% [at 12.5 µM]
Cc1sc2ncnc(SCC(=O)NC3CCS(=O)(=O)C3)c2c1C (stereo not given) -0.478% [at 12.5 µM]
CSc1nc2ccc(NC(=O)c3c(F)cccc3F)cc2s1 -16% [at 12.5 µM]
COc1ccc(F)cc1S(=O)(=O)NCC(c1ccc2c(c1)OCO2)N1CCN(C)CC1 (stereo not given) 2.63% [at 12.5 µM]
COc1ccc(C)cc1S(=O)(=O)Nc1cccc(Cl)c1Cl 66.7% [at 12.5 µM]
Cn1cnc([N+](=O)[O-])c1Sc1n[nH]c(N)n1 -3.18% [at 12.5 µM]
COc1ccc(/C=C/C(=O)c2c(O)cc(OC)cc2OC)cc1 2.04% [at 12.5 µM]

Activation (reporter increase), active:
CCCC(=O)Nc1nc2ccc(NC(=O)c3c(F)c(F)c(OC)c(F)c3F)cc2s1 143% [at 12.5 µM]
COc1ccc(-c2cc(NC(C)=O)c3ncc(-c4cc(OC)c(OC)c(OC)c4)n3c2)cn1 107% [at 12.5 µM]
COc1ccc(OC)c(-n2cc3c(=O)n(C)c(=O)n(C)c3c2)c1 102% [at 12.5 µM]
Cc1ccc(C(=O)Nc2ccccc2-c2ccccc2)cc1S(=O)(=O)Nc1ccccc1 94% [at 12.5 µM]
CS(=O)(=O)N(CC(=O)Nc1ccc(Cl)c(Cl)c1)C1CCCCC1 174% [at 12.5 µM]
CC1CCCCC1NC(=O)/C(C#N)=C/C=C/c1ccccc1[N+](=O)[O-] (stereo not given) 102% [at 12.5 µM]
CC1=C(C)CC(C(=O)NNC(=O)c2ccccc2O)C(C(=O)O)C1 (stereo not given) 151% [at 12.5 µM]
COc1ccc(F)cc1S(=O)(=O)Nc1ccc2c(c1)OCO2 99.7% [at 12.5 µM]
COc1ccc(NS(=O)(=O)c2ccc(NC(=S)NC(=O)CC(C)C)cc2)cc1 161% [at 12.5 µM]
O=C(Oc1ccc(C(=S)N2CCOCC2)cc1)c1ccc(F)cc1 330% [at 12.5 µM]
Cc1c(C)c(C)c(S(=O)(=O)NCCc2ccccn2)c(C)c1C 107% [at 12.5 µM]
